This note sets out measurements from ChEMBL document CHEMBL3988442, “University of Dundee, Small-Polar-MMV Screening Library” (2021).

For some of these results: Potency and affinity values are given separately.

Common to all, as to parameters: scale not given: direction of the effect not stated beside the values
The target in assay [1] is Protein translocase subunit SecA (Escherichia coli (strain K12)) (UniProt P10408). As to the kind of experiment: Assay to Identify E. coli SecA ATPase Inhibitors. The assay is classed as functional. Conditions: 30 µM.
Assay [2] has as its target T1, Ubiquitin-activating enzyme e1, putative (Leishmania donovani (strain BPK282A1)) (UniProt E9BSI1).
T1 sequence (whole entry): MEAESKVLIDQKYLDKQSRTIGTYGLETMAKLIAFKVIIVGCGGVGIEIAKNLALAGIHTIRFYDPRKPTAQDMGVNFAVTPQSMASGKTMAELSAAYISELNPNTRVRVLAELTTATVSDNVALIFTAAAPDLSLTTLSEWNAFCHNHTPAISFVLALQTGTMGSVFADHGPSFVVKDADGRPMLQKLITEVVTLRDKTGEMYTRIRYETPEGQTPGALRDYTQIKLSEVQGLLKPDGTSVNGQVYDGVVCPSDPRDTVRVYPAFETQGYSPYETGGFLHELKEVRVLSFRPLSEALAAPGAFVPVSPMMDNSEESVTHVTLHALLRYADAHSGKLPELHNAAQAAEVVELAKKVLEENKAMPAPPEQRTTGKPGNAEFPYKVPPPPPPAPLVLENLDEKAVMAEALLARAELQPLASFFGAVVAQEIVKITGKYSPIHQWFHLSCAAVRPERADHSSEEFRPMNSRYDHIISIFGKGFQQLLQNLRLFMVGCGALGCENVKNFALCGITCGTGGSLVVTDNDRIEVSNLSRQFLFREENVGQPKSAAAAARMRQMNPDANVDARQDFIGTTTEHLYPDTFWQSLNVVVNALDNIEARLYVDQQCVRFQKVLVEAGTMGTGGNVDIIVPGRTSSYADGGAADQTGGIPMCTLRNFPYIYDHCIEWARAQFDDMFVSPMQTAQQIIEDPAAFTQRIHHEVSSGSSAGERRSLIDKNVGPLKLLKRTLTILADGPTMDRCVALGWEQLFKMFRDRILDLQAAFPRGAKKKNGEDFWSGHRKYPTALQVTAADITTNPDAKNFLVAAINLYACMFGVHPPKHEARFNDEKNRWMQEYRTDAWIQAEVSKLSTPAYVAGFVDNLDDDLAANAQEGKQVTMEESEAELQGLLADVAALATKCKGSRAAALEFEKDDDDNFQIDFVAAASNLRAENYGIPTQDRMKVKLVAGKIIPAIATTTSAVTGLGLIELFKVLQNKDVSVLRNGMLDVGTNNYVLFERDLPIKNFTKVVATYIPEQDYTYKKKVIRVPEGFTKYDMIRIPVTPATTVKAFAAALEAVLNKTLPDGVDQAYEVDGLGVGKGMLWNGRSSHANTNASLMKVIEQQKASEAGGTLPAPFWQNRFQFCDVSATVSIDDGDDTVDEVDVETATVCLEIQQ
As to the kind of experiment: Leishmania donovani Ubiquitin Activating Enzyme (LdE1). The format is functional. The settings on record: 30 µM.

Assay [3] deals with AMP-activated protein kinase, AMPK (Homo sapiens) (UniProt P54646+O43741+P54619+Q9UGJ0+Q9Y478+Q13131+Q9UGI9). The assay can be described thus: AMP-dependent Kinase enzyme assay. An in vitro enzyme assay that detects ADP turnover that is directly proportional to AMPK activity. This uses naive AMPK that is activated during the assay with MK-8722. The format is functional. The settings on record: 30 µM.

Assay [4] deals with Sialic acid-binding Ig-like lectin 9 (Homo sapiens) (UniProt Q9Y336). As to the kind of experiment: Hs-Siglec9 ALPHAscreen SOP 20170721. Conditions: 10 µM. On the technique in general: Bead proximity is the source of the signal in Alpha formats.
In a further assay the test system is Trypanosoma cruzi. As to the kind of experiment: Trypanosoma cruzi phosphomannomutase and mannose-1-phosphate guanylyltransferase assay. The assay is classed as functional. The settings on record: 10 µM.
Assay [5] addresses T2, Arginase-2, mitochondrial (Homo sapiens) (UniProt P78540).
T2 sequence (whole entry): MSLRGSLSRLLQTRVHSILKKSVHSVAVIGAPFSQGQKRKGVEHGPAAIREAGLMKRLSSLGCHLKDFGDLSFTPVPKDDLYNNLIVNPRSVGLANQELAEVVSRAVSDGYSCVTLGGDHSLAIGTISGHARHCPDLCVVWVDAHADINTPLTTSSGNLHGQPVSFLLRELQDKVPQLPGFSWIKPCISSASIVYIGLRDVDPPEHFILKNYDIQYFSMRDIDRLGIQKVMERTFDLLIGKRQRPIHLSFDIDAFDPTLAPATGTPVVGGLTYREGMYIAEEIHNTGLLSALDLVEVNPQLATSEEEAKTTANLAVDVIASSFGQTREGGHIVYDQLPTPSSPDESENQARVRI
The assay can be described thus: in vitro enzyme assay to detect the production of urea directly proportional to the activity of Arginase II. Also: in the data most compounds retested in dose-response had high values. The assay is classed as functional. Conditions: 33.3 µM.

The target in assay [6] is T3, Proteasome subunit beta (Trypanosoma cruzi) (UniProt O96673).
T3 sequence (whole entry): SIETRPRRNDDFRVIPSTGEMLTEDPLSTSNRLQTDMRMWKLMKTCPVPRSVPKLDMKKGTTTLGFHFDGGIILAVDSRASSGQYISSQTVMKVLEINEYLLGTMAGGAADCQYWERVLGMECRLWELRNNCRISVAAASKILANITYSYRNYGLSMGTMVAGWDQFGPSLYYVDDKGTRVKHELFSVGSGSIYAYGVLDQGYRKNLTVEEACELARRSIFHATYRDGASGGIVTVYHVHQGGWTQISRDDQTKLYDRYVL
As to the kind of experiment: Trypanosoma cruzi proteasome chymotrypsin-like activity (TcProtChymo) assay. Also: in the data most compounds retested in dose-response had high values. The format is functional. The settings on record: 9.37 µM.

For a further assay, the species on record is Homo sapiens. The assay can be described thus: To identify inhibition of the IFN signalling (Jak-Stat) pathway via expression of an eGFP reporter gene under the control of an IFN-stimulated response element (ISRE) containing MxA promoter. The assay is classed as functional. Conditions: 30 µM.
Assay [7] concerns the target T4, Tyrosyl-tRNA synthetase, putative (Trypanosoma cruzi (strain CL Brener)) (UniProt Q4DSP6).
T4 sequence (whole entry): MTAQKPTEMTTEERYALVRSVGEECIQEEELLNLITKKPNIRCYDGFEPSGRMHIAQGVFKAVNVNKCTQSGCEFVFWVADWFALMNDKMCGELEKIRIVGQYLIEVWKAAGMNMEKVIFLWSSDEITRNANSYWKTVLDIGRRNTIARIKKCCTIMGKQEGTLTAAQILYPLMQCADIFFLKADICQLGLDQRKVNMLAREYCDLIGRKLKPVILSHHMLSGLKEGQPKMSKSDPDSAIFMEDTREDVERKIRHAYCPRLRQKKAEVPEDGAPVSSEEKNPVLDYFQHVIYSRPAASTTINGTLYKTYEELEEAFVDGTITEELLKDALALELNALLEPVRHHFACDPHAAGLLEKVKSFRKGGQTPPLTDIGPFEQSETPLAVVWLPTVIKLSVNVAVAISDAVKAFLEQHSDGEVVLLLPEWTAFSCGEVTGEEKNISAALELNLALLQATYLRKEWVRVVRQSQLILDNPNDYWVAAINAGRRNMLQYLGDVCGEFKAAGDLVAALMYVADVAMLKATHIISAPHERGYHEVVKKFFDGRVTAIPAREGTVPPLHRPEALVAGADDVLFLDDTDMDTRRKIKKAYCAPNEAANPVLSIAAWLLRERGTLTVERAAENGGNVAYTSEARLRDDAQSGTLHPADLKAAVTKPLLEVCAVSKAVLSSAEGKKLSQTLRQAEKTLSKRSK
The assay can be described thus: Trypanosoma cruzi tyrosyl tRNA synthetase (TcYRS) _High Tyrosine SOP. Also: in the data most compounds retested in dose-response had high values. The format is functional. Conditions: 30 µM.

Assay [8] has as its target T4, Tyrosyl-tRNA synthetase, putative (Trypanosoma cruzi (strain CL Brener)). The assay can be described thus: Trypanosoma cruzi tyrosyl tRNA synthetase (TcYRS) SOP. Conditions: 30 µM. The assay is classed as functional.
The target of assay [9] is Chromo domain-containing protein 1 (Saccharomyces cerevisiae (strain ATCC 204508 / S288c) (Baker's yeast)) (UniProt P32657). As to the kind of experiment: ScCHD-1 Enzyme Inhibition Assay. Also: in the data most compounds retested in dose-response had high values. The format is functional. Conditions: 30 µM.
Chain of Chromo domain-containing protein 1 (Saccharomyces cerevisiae (strain ATCC 204508 / S288c) (Baker's yeast)) (P32657 whole entry, the tested form may be a part): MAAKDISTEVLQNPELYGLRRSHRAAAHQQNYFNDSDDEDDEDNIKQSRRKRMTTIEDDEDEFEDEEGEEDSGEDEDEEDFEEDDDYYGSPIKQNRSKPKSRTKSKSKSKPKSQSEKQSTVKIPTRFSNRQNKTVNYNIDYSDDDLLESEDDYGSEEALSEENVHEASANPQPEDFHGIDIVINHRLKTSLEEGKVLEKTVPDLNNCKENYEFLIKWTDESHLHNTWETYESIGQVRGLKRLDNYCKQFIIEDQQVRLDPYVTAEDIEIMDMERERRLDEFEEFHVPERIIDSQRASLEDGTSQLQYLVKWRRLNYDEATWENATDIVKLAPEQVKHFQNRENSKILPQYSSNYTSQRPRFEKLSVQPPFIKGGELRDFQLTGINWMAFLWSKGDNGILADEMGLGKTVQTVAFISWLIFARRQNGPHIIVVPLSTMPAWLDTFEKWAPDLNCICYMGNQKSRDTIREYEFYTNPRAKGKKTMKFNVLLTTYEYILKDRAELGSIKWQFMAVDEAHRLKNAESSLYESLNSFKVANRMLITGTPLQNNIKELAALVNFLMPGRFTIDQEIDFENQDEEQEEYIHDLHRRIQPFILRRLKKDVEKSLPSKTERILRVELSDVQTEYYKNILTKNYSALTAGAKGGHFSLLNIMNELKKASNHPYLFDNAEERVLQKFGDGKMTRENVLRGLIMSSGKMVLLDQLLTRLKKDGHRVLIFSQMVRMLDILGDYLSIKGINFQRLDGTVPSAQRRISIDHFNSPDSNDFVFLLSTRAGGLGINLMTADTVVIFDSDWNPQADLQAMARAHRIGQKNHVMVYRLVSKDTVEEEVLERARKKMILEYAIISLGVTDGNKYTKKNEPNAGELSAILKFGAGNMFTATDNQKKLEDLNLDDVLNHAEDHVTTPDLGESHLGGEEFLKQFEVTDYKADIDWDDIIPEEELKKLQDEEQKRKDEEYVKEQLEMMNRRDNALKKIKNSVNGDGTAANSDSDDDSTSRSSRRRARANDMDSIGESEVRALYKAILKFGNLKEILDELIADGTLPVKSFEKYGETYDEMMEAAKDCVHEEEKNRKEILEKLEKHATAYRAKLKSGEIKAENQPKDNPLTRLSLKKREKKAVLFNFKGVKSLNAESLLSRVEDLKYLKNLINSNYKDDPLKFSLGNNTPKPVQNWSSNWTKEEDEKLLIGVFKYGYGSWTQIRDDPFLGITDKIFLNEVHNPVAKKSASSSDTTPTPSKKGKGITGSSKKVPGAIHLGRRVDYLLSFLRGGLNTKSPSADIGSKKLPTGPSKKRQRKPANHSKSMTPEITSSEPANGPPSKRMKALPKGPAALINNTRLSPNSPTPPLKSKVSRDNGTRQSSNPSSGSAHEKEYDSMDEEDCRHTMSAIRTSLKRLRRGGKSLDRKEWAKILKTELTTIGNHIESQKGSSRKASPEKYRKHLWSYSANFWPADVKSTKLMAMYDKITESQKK

Chain of Protein translocase subunit SecA (Escherichia coli (strain K12)) (P10408 whole entry): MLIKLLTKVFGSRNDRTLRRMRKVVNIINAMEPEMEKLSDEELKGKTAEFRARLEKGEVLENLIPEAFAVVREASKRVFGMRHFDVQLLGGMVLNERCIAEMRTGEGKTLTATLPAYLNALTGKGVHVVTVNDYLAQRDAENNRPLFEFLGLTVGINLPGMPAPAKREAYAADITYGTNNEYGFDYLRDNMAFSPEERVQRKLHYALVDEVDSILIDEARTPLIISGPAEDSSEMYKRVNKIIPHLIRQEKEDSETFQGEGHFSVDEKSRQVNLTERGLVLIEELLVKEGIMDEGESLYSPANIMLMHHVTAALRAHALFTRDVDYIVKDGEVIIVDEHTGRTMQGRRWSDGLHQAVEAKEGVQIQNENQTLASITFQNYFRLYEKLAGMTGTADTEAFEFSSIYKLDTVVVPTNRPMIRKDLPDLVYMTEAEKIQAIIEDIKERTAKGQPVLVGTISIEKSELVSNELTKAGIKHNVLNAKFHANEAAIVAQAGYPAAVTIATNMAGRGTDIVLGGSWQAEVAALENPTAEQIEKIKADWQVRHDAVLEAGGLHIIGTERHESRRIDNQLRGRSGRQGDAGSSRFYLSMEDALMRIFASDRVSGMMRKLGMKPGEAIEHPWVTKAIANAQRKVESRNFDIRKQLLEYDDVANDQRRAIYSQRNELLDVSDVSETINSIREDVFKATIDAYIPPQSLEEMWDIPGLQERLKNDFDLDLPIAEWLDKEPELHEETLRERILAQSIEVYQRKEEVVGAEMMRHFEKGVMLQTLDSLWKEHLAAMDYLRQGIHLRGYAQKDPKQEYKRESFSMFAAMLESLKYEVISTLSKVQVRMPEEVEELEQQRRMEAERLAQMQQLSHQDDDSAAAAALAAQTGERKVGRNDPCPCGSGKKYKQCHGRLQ
Chain of Sialic acid-binding Ig-like lectin 9 (Homo sapiens) (Q9Y336 whole entry): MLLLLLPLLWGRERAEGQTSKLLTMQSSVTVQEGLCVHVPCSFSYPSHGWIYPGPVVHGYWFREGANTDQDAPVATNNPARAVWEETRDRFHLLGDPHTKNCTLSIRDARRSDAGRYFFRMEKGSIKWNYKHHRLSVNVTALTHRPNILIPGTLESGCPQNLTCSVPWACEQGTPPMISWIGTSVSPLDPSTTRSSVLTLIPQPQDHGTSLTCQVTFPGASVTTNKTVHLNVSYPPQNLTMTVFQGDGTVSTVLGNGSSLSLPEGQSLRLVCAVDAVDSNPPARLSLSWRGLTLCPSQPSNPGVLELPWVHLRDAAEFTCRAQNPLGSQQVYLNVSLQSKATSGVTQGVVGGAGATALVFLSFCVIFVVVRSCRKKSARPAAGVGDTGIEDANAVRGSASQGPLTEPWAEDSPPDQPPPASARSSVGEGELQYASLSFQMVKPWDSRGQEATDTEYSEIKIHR

For the compound `Cn1ccnc1CC1CCCN(C(=O)Nc2cccn(C)c2=O)C1` (stereo unspecified), the Percent Effect in assay [1] is -3.36%; in [2], 5.41%; in assay [3], -17.1%; in assay [4], 6.3%; with Trypanosoma cruzi, 2.93%; in assay [5], 27.9%. For the same compound, the Percent Effect was 12.9% in assay [6]; 4.41% in the assay filed under Homo sapiens; 8.91% in assay [7]; 13.4% in [8]; -5.06% in assay [9].
On to `CCc1noc(C(C)N2CCC(C(=O)Nc3cnn(CC)c3)CC2)n1` (stereo unspecified), for which the Percent Effect in assay [1] was -1.91%; in [2], 1.27%; in assay [3], 3.92%; in assay [4] it was -3.56%; with Trypanosoma cruzi, 1.54%; in [5] it was 2.37%. Further, the Percent Effect in assay [6] is 7.72%; in the assay listed under Homo sapiens, 8.57%; in assay [7], -4.17%; in [8] it was -10.1%; in [9], -28.9%.
Regarding `Cc1cc(C)cc(OCCC(=O)N2CCOCC2c2ncon2)c1` (stereo unspecified), the Percent Effect in [1] is -7.26%; in [2] it was 2.7%; in assay [3], -4.41%; in [4] it was 6.93%; with Trypanosoma cruzi, -5.11%; in assay [5], -1.29%. For the same compound, the Percent Effect in assay [6] was -1.62%; in the assay listed under Homo sapiens, 4.3%; in assay [7], 2.97%; in [8] it was 11%; in [9], 0.318%.
For the compound `Cc1ccc(OCC(=O)NCc2ccccc2F)nc1`, the Percent Effect in [1] was -2.7%; in assay [2], 19.2%; in [3] it was -0.689%; in assay [4], 12.5%; in the assay on Trypanosoma cruzi, 4.56%; in [5], -2.4%. Further, the Percent Effect in assay [6] was 8.13%; in the assay filed under Homo sapiens, 13.8%; in assay [7], 7.29%; in assay [8], 13.6%; in assay [9], -4.08%.
As to `CC(C)CN1CCC(C(=O)Nc2cc(C(F)(F)F)c[nH]c2=O)CC1`, the Percent Effect is -7.9% in assay [1]; 10.4% in assay [2]; 4.55% in assay [3]; 14.9% in assay [4]; 6.37% in the assay with Trypanosoma cruzi; -2.13% in [5]. Besides, the Percent Effect in [6] is 1.18%; in the assay filed under Homo sapiens it was -6.76%; in assay [7], 5.83%; in assay [8] it was 21.9%; in assay [9], -10.2%.
As to `CC(O)CN1CCN(C(=O)c2cnn(-c3ccc(Cl)cc3)c2)CC1` (stereo unspecified), the Percent Effect is -8.22% in assay [1]; 5.33% in assay [2]; -3.17% in assay [3]; 23.3% in assay [4]; 6.13% in the assay with Trypanosoma cruzi; 5.21% in assay [5]. The Percent Effect in [6] is 11%; in the assay listed under Homo sapiens, 7.52%; in assay [7], 1.64%; in assay [8], 8.64%; in assay [9], -3.32%.
In the case of `O=C1CO[C@@H]2CN(S(=O)(=O)c3ccccc3)C[C@H]2N1CC1CC1`, the Percent Effect in [1] was -1.03%; in assay [2], 8%; in assay [3], 4.02%; in [4], 2.54%; with Trypanosoma cruzi it was -3.28%; in assay [5], -44.3%. The Percent Effect in assay [6] is 7.86%; in the assay listed under Homo sapiens, -3.38%; in assay [7] it was -8.33%; in assay [8] it was -20%; in assay [9], -6.74%.
Take `Cc1cnn(CCNCc2nc(-c3ccccc3Cl)no2)c1`: the Percent Effect is -4.16% in [1]; 10.5% in assay [2]; 0.118% in assay [3]; -5.56% in [4]; 9.77% with Trypanosoma cruzi; -4.98% in assay [5]. Also, the Percent Effect in assay [6] was 16.5%; in the assay filed under Homo sapiens it was 12.2%; in assay [7], 5.39%; in [8], 17.1%; in [9], -13.7%.
On to `CC(C)C(Sc1nnnn1-c1ccccc1)C(=O)NCc1cccnc1` (stereo unspecified), for which the Percent Effect is -3.59% in assay [1]; 7.79% in assay [2]; 1.33% in [3]; -5.13% in assay [4]; -8.05% with Trypanosoma cruzi; -1.42% in assay [5]. Also, the Percent Effect in assay [6] is 13%; in the assay listed under Homo sapiens it was 17%; in [7], 4.85%; in assay [8], 9.76%; in [9] it was -8.86%.
As to `Cc1nc(C)n(C2CCCN(C(=O)c3ccc(N(C)C)nn3)C2)n1` (stereo unspecified), the Percent Effect is -1.66% in assay [1]; -5.2% in [2]; 4.94% in assay [3]; -6.86% in [4]; 7.35% in the assay on Trypanosoma cruzi; -0.632% in assay [5]. The Percent Effect in [6] was 6.06%; in the assay filed under Homo sapiens it was -42.5%; in assay [7], 2.86%; in assay [8], 0%; in assay [9], -16.9%.
Turning to `Cc1nc(CN(C)C2CCN(Cc3ccno3)C2)no1` (stereo unspecified), the Percent Effect was -3.58% in [1]; 18.2% in assay [2]; -53.5% in assay [3]; -23.7% in [4]; 5.19% in the assay with Trypanosoma cruzi; -7.79% in assay [5]. The Percent Effect in assay [6] was found to be 29.4%; in the assay listed under Homo sapiens, 4.64%; in assay [7] it was 3.81%; in assay [8], 18.8%; in assay [9], 3.1%.
